In PubChem BioAssay AID488922 (Johns Hopkins Ion Channel Center, 2010):
The campaign covered roughly 310,000 compounds. About 3,800 (1.2%) were called active.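 The calls were made as follows: active = ratio B-score over 3 SD below the library mean, with starting fluorescence within 5 SD of its mean; inactive = the rest, inconclusive results apart.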 Only a selection was taken, and actives are over-represented in it overall.

Target: Potassium channel subfamily K member 9 (Homo sapiens) (UniProt Q9NPC2)
Sequence (Q9NPC2 whole entry, looked up): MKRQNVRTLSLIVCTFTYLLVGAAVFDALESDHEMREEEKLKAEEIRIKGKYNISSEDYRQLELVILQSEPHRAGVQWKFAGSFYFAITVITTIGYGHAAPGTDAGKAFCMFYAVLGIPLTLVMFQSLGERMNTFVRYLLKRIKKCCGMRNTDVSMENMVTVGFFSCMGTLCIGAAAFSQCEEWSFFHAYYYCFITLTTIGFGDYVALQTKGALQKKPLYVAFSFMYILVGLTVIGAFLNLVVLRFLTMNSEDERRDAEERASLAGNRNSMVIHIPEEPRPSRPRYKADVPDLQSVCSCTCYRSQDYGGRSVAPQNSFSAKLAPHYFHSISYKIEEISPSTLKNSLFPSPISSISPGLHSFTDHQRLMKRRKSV
Experiment: blockers of human TASK-3 (KCNK9) channel – HEK293 cells, thallium flux, primary screen (AID 488922);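 as to B-score: negative B-score means less thallium flux so channel inhibition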
Conditions: HEK293 KCNK9, FluxOR thallium flux fluorescence, at 10 µM; hits give low values

Question: With `Clc1ccc(COn2c(-c3ccc(Cl)cc3Cl)nc3ncccc32)cc1` as the compound, how does the B-score read?
Answer: -10.6 (active)

Question: How did the B-score turn out when `CCCSc1nc(NCc2ccco2)c2c3c(sc2n1)COC(C)(CC)C3` (stereo not drawn) was run?
Answer: -9.18 (active)

Question: With `O=C(CCl)N(Cc1cccc([N+](=O)[O-])c1)c1cccc(Cl)c1` as the compound, how does the B-score read?
Answer: inactive

Question: Which B-score does the source give for `Cc1c(NC(=O)c2cc(-c3ccc(Cl)s3)nc3ccccc23)c(=O)n(-c2ccccc2)n1C` here?
Answer: inactive

Question: `O=C(Cc1ccccc1)n1nc(-c2ccccc2)nc1NCc1ccco1` was tested. Which B-score did it give?
Answer: -9.15 (active)

Question: Which B-score does the source give for `CCCCCCCCn1c2c(c(=N)c3c1CCC3)CCCC2` here?
Answer: -14.2 (active)

Question: How did the B-score turn out when `O=C(O)CCS(=O)(=O)c1ccc(-c2ccccc2)cc1` was run?
Answer: inactive

Question: With `O=C(Nc1ccccc1)N1CCN(C(=O)Nc2ccccc2)CC1` as the compound, how does the B-score read?
Answer: inactive

Question: With `C[C@H](NC(=O)C1CC(=O)N(c2ccc3c(c2)OCO3)C1)C(=O)NCc1ccco1` (stereo partly drawn) as the compound, how does the B-score read?
Answer: inactive

Question: With `Cc1cc(C)nc(SCC(=O)c2ccc(Cl)cc2)n1` as the compound, how does the B-score read?
Answer: inactive

Question: How did the B-score turn out when `CCc1noc(C)c1C(=O)Nc1nc(-c2ccccc2)cs1` was run?
Answer: inactive

Question: With `COc1ccc(C2Nc3ccccc3C(=O)N2c2ccc(Cl)cc2)cc1Cn1cc([N+](=O)[O-])cn1` (stereo not drawn) as the compound, how does the B-score read?
Answer: -7.96 (active)

Question: How did the B-score turn out when `CNC(=S)N/N=C/c1cn(Cc2ccc(C)cc2)c2ccccc12` was run?
Answer: inactive

Question: How did the B-score turn out when `Cc1ccc2nc(COc3ccc(N(C)S(=O)(=O)c4ccccc4)cc3)cc(=O)n2c1` was run?
Answer: inactive

Question: How did the B-score turn out when `C=CCc1cc(S(=O)(=O)c2ccc(O)c(CC=C)c2)ccc1O` was run?
Answer: -11.9 (active)

Question: With `O=C(NC1CCC(O)CC1)c1ccccc1OCc1ccc(F)cc1` (stereo not drawn) as the compound, how does the B-score read?
Answer: inactive

Question: `Cc1ccc(Cn2cc(C(=O)NN)c(=O)c3ccc(F)cc32)cc1` was tested. Which B-score did it give?
Answer: inactive

Question: `CC1=C(N2CCN(c3ncccn3)CC2)CCC1=O` was tested. Which B-score did it give?
Answer: inactive

Question: How did the B-score turn out when `CCCCn1c(N)c(N(CCOC)C(=O)c2cccc(S(=O)(=O)N(C)c3ccccc3)c2)c(=O)[nH]c1=O` was run?
Answer: inactive

Question: For `COc1ccc(NC(=O)C2CCC(CNC(=O)[C@@H]3Cc4ccccc4CN3)CC2)cc1` (stereo partly drawn), which B-score is on record?
Answer: inactive

Question: Which B-score does the source give for `CCCCCn1c(=O)c(C(=O)OCC)c(Cl)c2ccccc21` here?
Answer: -8.35 (active)

Question: For `CC1(C)CC(=O)C=C(N2CCCC2)C1`, which B-score is on record?
Answer: inactive

Question: How did the B-score turn out when `Cc1c(C(=O)N2CCCc3ccccc32)oc2ccccc12` was run?
Answer: inactive

Question: How did the B-score turn out when `COc1cccc(NC(=O)CN(C)CC(=O)Nc2ccc3c(c2)CCC3)c1` was run?
Answer: inactive

Question: For `COc1ccccc1N1CCN(c2ncnc3sc(C)c(-c4ccccc4)c23)CC1`, which B-score is on record?
Answer: -16.5 (active)

Question: Which B-score does the source give for `O=c1[nH]c(CSc2ncc(-c3ccc(F)cc3)n2Cc2ccco2)nc2ccccc12` here?
Answer: inactive

Question: With `COc1cc(CCC(=O)N2CCN(c3ccccc3Cl)CC2)cc(OC)c1OC` as the compound, how does the B-score read?
Answer: inactive

Question: With `COc1ccc2c3c(c(=O)oc2c1OCC(=O)C(C)(C)C)CCCC3` as the compound, how does the B-score read?
Answer: inactive

Question: With `CCCc1cc(=O)oc2cc(OCC(=O)Nc3ccc(CN4CCOCC4)cc3)c(Cl)cc12` as the compound, how does the B-score read?
Answer: inactive

Question: How did the B-score turn out when `CC(C)(C)n1nnnc1C(c1cccs1)N(Cc1cccnc1)CC1CCCO1` (stereo not drawn) was run?
Answer: inactive

Question: With `CCCc1nc2ccccc2c(=O)n1/N=C/c1ccc(O)c(O)c1` as the compound, how does the B-score read?
Answer: inactive

Question: For `O=C(CCNC(=O)c1ccc(Br)cc1)Nc1cccc(S(=O)(=O)N2CCCCC2)c1`, which B-score is on record?
Answer: inactive

Question: With `Cc1ccc(S(=O)(=O)N2CCN(CC(=O)N/N=C/c3ccc(Br)s3)CC2)cc1` as the compound, how does the B-score read?
Answer: inactive

Question: With `CN(C)/C=C(\C#N)C(=O)c1cccnc1Oc1cccc(F)c1` as the compound, how does the B-score read?
Answer: inactive

Question: Which B-score does the source give for `COc1ccc(C)cc1NC(=O)CNCc1cccs1` here?
Answer: inactive

Question: Which B-score does the source give for `COc1cc(-c2n[nH]c(=S)n2Cc2ccccc2)cc(OC)c1OC` here?
Answer: inactive

Question: `CCn1c(C(O)c2cc(OC)ccc2OC)nc2ccccc21` (stereo not drawn) was tested. Which B-score did it give?
Answer: inactive

Question: How did the B-score turn out when `O=S(=O)(Nc1ccccc1Br)c1cccs1` was run?
Answer: inactive

Question: `CN(C(=O)CSc1nc(C2CC2)nc2ccccc12)c1nc(-c2ccccc2)cs1` was tested. Which B-score did it give?
Answer: inactive

Question: `COC(=O)COc1ccc2c(=O)c(Oc3ccccc3Br)coc2c1` was tested. Which B-score did it give?
Answer: inactive

Question: With `COc1ccc(C2=NN(c3ccccc3)C(c3cccs3)C2)cc1` (stereo not drawn) as the compound, how does the B-score read?
Answer: inactive

Question: `CCN(C(=O)c1ccc(Br)cc1)c1ccccc1` was tested. Which B-score did it give?
Answer: inactive

Question: Which B-score does the source give for `Clc1cccc(-c2nc3nc4ccccc4nc3n2Cc2ccco2)c1` here?
Answer: -10.9 (active)

Question: How did the B-score turn out when `Cc1cc(C)cc(C(=O)N2CCN=C2SCc2ccc([N+](=O)[O-])cc2)c1` was run?
Answer: -7.18 (active)

Question: For `O=C(NCCN1CCOCC1)c1ccc2c(c1)N(Cc1ccc(Cl)cc1)CCS2`, which B-score is on record?
Answer: inactive

Question: For `N#Cc1c(NCCO)ccc([N+](=O)[O-])c1NCCO`, which B-score is on record?
Answer: inactive

Question: With `COc1ccc(S(=O)(=O)NCCc2c[nH]c3ccccc23)cc1OC` as the compound, how does the B-score read?
Answer: inactive

Question: With `Cc1cc(=O)[nH]c(N/N=C/c2c(C)nn(-c3ccccc3Cl)c2Cl)n1` as the compound, how does the B-score read?
Answer: -6.92 (active)

Question: For `CCOC(=O)c1nnn2c3ccccc3c(=O)n(C)c12`, which B-score is on record?
Answer: inactive

Question: With `CCCC(c1nnnn1C(C)(C)C)N1CCN(Cc2ccccc2)CC1` (stereo not drawn) as the compound, how does the B-score read?
Answer: inactive

Question: Which B-score does the source give for `COc1ccc(/C=N/NC(=O)c2ccccc2)cc1OS(=O)(=O)c1ccccc1` here?
Answer: inactive

Question: Which B-score does the source give for `COc1ccccc1C(c1nnnn1CC1CCCO1)N1CCN(c2ccccc2)CC1` (stereo not drawn) here?
Answer: inactive

Question: Which B-score does the source give for `CCC1CCCCN1C(=S)Nc1ccc(C(C)=O)cc1` (stereo not drawn) here?
Answer: inactive

Question: How did the B-score turn out when `CCOc1ccc(C2c3[nH]c4ccccc4c3CCN2Cc2cn(CC)nc2C)cc1` (stereo not drawn) was run?
Answer: inactive

Question: `Cc1c(C(=O)NCC2CCCO2)sc2nc(-c3ccccc3)cn12` (stereo not drawn) was tested. Which B-score did it give?
Answer: inactive

Question: With `Cc1ccc(C2(C)NC(=O)N(CC(=O)Nc3ccccc3C(=O)N3CCCCC3)C2=O)cc1` (stereo not drawn) as the compound, how does the B-score read?
Answer: inactive

Question: Which B-score does the source give for `O=C(O)/C=C/C(=O)NNc1ccc([N+](=O)[O-])cc1` here?
Answer: inactive

Question: `O=S(=O)(NCc1ccc(Cl)cc1Cl)c1cccs1` was tested. Which B-score did it give?
Answer: inactive

Question: How did the B-score turn out when `c1ccc(C(c2ccccc2)N2CCN(Cc3nnnn3C3CCCCC3)CC2)cc1` was run?
Answer: -14.6 (active)

Question: `COC(=O)C1=C(Nc2ccc(C)cc2)C=C(C)C(C(=O)OC)C1c1ccc(F)cc1` (stereo not drawn) was tested. Which B-score did it give?
Answer: -10.4 (active)

Question: With `N#Cc1c(NC(=O)CCCN2C(=O)c3ccccc3C2=O)oc(-c2ccccc2)c1-c1ccccc1` as the compound, how does the B-score read?
Answer: inactive

Question: With `O=C(Nc1ccccc1[N+](=O)[O-])C1C(c2ccccc2)=C1c1ccccc1` as the compound, how does the B-score read?
Answer: -8.24 (active)

Question: How did the B-score turn out when `CCC1Nc2ncnc(N3CCN(c4ccccc4)CC3)c2N(Cc2ccc(Cl)cc2)C1=O` (stereo not drawn) was run?
Answer: inactive

Question: For `COCCCNC(=S)N1CCN(c2nc(-c3cccc(OC)c3)cs2)CC1`, which B-score is on record?
Answer: inactive

Question: For `CC(c1ccccn1)N(CCN(C)C)C(=S)Nc1ccccc1F` (stereo not drawn), which B-score is on record?
Answer: inactive

Question: For `Cc1cc2ccccn2c1C(=O)c1cccc(S(=O)(=O)N2CCOCC2)c1`, which B-score is on record?
Answer: inactive

Question: `CCc1cccc(C)c1N(C(=O)Cn1c(CO)nc2ccccc21)C(C)COC` (stereo not drawn) was tested. Which B-score did it give?
Answer: -9.35 (active)

Question: Which B-score does the source give for `Cc1ccc(C2NC(C(=O)O)CS2)cc1` (stereo not drawn) here?
Answer: inactive
